# Measured values reported in PubChem BioAssay AID818 (SRMLSC, 2007).
# The campaign covered roughly 140,000 compounds. About 2,100 (1.5%) were called active.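 The calls were made as follows: active = viability at or under a set limit, the compound median less 4 SD (cut at about 6% in these data); inactive = the rest.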 What follows is part of a selection rich in actives, with near analogues and random picks from the rest.
# Test: primary screen for growth suppressors in beta-catenin knockout HCT116 cells (colon tumor, human) (AID 818);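 also: 0% = Hyamine 1622 control at 20 µM and 100% = untreated cell control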
# Conditions: CellTiter-Glo, 60 h, at 10 µM, active compounds read low
row,Structure (SMILES),viability
1,O=C(/C=C/Sc1ncn[nH]1)c1ccc(Cl)cc1,4.54% (active)
2,CCOc1ccc(NC(=O)CCC(=O)N/N=C/c2ccc([N+](=O)[O-])s2)cc1,5.45% (active)
3,CCN(CC)CCNCc1ccc(OCc2ccc(Cl)nc2)c(OC)c1,96.9% (inactive)
4,CCn1ncc(CNC(=O)C2(C)CC2(Br)Br)c1C (configuration not stated),94.3% (inactive)
5,NC(=O)Nc1ccccc1C(=O)NCCc1ccccc1,99.7% (inactive)
6,O=C(/C=C/c1ccc(Cl)cc1Cl)c1cccnc1,0.88% (active)
7,COc1ccccc1NC(=O)CCCc1c[nH]c2ccccc12,101% (inactive)
8,Cc1ccc(C(=O)N/C(=C/c2cccnc2)C(=O)O)cc1,87.7% (inactive)
9,CN(Cc1ccccc1)Cc1ccccc1F,83% (inactive)
10,COc1ccc(C2CC(c3ccccc3)=NN2C(=O)c2ccc(Cl)c([N+](=O)[O-])c2)cc1 (configuration not stated),10.9% (inactive)
11,Cc1csc(NC(=O)CN2CCCCCC2)n1,93.4% (inactive)
12,CC(=O)Nc1ccc(NC(=S)NC(=O)c2ccc([N+](=O)[O-])c(C)c2)cc1,93.3% (inactive)
13,CCOC(=O)c1ccccc1N1C(=O)C2Sc3[nH]c(=O)sc3C(/C=C/c3ccccc3)C2C1=O (configuration not stated),91.4% (inactive)
14,Cc1nc(SCc2ccc(F)cc2)c([N+](=O)[O-])[nH]1,89.8% (inactive)
15,NC1=NC(=O)S/C1=C\c1ccc(O)cc1,78.6% (inactive)
16,Cc1ccc(-c2csc(NNC(=O)c3ccccc3)n2)cc1,13.8% (inactive)
17,COc1ccccc1N=Cc1c(O)c2ccccc2oc1=O,84.7% (inactive)
18,COc1ccc(OC)c(C2C3=C(N=c4s/c(=C\c5cccc(O)c5)c(=O)n42)c2ccccc2CC3)c1 (configuration not stated),3.2% (active)
19,O=C(Nc1cccc(F)c1)c1coc(=O)c(Br)c1,45% (inactive)
20,Cc1ccccc1C(CC(=O)c1cccs1)C(C#N)C#N (configuration not stated),2.37% (active)
21,Cc1ccc(O)c(-c2cc(C(=O)Nc3c(C)n(C)n(-c4ccccc4)c3=O)[nH]n2)c1,80.2% (inactive)

row,Structure (SMILES),viability
1,O=C(NCc1ccccc1Cl)C1CCC(CNc2c(N3CCCCC3)c(=O)c2=O)CC1 (configuration not stated),98.7% (inactive)
2,CCOc1ccc2nc(NC(=O)c3cc([N+](=O)[O-])ccc3N3CCOCC3)sc2c1,39.5% (inactive)
3,COc1ccc(/C=C/C(=O)c2cc(Br)ccc(=O)c2O)cc1,11.3% (inactive)
4,O=C(O)c1cnn2c(C(F)(F)F)cc(-c3ccccc3)nc12,96.5% (inactive)
5,Cc1[nH]n(-c2ccccc2)c(=O)c1/C=N/NC(=O)c1ccoc1C,3.98% (active)
6,CCC(CC)C(=O)N1CCN(c2cccc(C)c2C)CC1,43.6% (inactive)
7,CCc1nnc(NC(=O)/C=C/c2ccc(C)o2)s1,97.8% (inactive)
8,CCOC(=O)C1=C(c2ccc(OC)cc2)C(=O)c2ccccc2C1=O,1.16% (active)
9,Cc1cc(Br)ccc1SCC(=O)OCC(=O)NCc1ccc2c(c1)OCO2,85.9% (inactive)
10,O=C(Nc1ccc([N+](=O)[O-])cc1)C1(c2ccccc2)CCOCC1,94.8% (inactive)
11,N#C/C(=C\C1=C(N2CCOCC2)C(=C\c2ccccc2)/CC1)C(=O)Nc1ccccc1F,65.8% (inactive)
12,COC(=O)/C(=C1\Oc2ccc(C(C)(C)C)cc2S1)C(F)(F)F,102% (inactive)
13,Clc1cccc(CN2COc3c(cc(Cl)c4cccnc34)C2)c1,3.67% (active)
14,CCCC(NC(=O)c1ccco1)c1nc2ccccc2[nH]1 (configuration not stated),101% (inactive)
15,CCOc1ccc(C(=O)Nc2nccs2)cc1[N+](=O)[O-],94% (inactive)
16,Cc1ccc(NC(=O)CN(C)Cc2ccc(F)cc2)c([N+](=O)[O-])c1,91.3% (inactive)
17,COc1ccc2c(-c3ccccc3)cc(SCC(=O)N(C)C3CCS(=O)(=O)C3)nc2c1 (configuration not stated),81.2% (inactive)
18,CC[C@H]1CN2CCc3cc(OC)c(OC)cc3[C@@H]2C[C@@H]1C[C@H]1NCCc2cc(OC)c(OC)cc21,4.12% (active)
19,NS(=O)(=O)c1cc(C(=O)NCCOc2ccccc2)c(Cl)cc1Cl,78.4% (inactive)
20,NS(=O)(=O)c1ccc(N=Cc2ccc(Br)s2)cc1,101% (inactive)
21,O=C(Cc1cccc2ccccc12)NCCC1=CCCCC1,85.5% (inactive)

row,Structure (SMILES),viability
1,Cc1cc(C)c2c3c(sc2n1)C(c1ccccc1)C(C#N)=C(N)O3 (configuration not stated),21.1% (inactive)
2,Cc1ccc(C(=O)NC(C)c2ccccc2)cc1Br (configuration not stated),83.5% (inactive)
3,CCOC(=O)c1cnc(-n2nc(C)cc2C)nc1NNc1cc(C)nc(-c2ccccc2)n1,3.41% (active)
4,C=C1c2cc(CC)ccc2NC(=O)N1c1ccc(C)cc1,98.3% (inactive)
5,Cc1[nH]c(=O)c(C(=O)/C=C/c2ccccc2)c2c1CCCC2,2.53% (active)
6,COC(=O)CN1C(=O)C(O)=C(C(C)=O)C1c1ccc([N+](=O)[O-])cc1 (configuration not stated),86.9% (inactive)
7,COc1ccc(C(CCNCc2ccccc2F)c2ccc(F)cc2)cc1 (configuration not stated),9.17% (inactive)
8,O=C(CCCN1C(=O)/C(=C/c2ccco2)SC1=S)Nc1ccccc1,25.7% (inactive)
9,c1ccc2[nH]c(NCCN3CCOCC3)nc2c1,92% (inactive)
10,Cc1cc(/C=C2\SC(=Nc3ccc(N4CCOCC4)cc3)N(C)C2=O)c(C)n1-c1cccnc1,54.8% (inactive)
11,COc1ccc2nc(Nc3nc4cc5c(cc4s3)OCCO5)sc2c1,90.5% (inactive)
12,CCOc1ccc2nc(Cl)c(C3CC(c4ccccc4)=NN3C(=O)c3cccs3)cc2c1 (configuration not stated),1.68% (active)
13,O=C(CSc1nc2ccccc2[nH]1)N/N=C/C=C\c1ccccc1[N+](=O)[O-],57.4% (inactive)
14,Cc1ccc(Cl)cc1N1CCN(C(=O)c2cccc3c(=O)c(C)c(-c4ccccc4)oc23)CC1,1.34% (active)
15,Cc1c(Cl)c([N+](=O)[O-])nn1CCCC(=O)Nc1cc(Cl)ccc1Cl,91.2% (inactive)
16,COc1ccc(C2COC(=O)C2=N)c(NC(=O)c2ccccc2)c1 (configuration not stated),79.1% (inactive)
17,Cc1cc(C)cc(C(=O)NC(=S)Nc2ccc3[nH]c(=O)[nH]c3c2)c1,95.8% (inactive)
18,N=c1c2c(-c3ccccc3)c(-c3ccccc3)oc2ncn1Cc1ccco1,59.7% (inactive)
19,CCOc1cc(N2CCOCC2)c(OCC)cc1NC(=O)COC(=O)[C@H](Cc1c[nH]c2ccccc12)NC(C)=O,87.2% (inactive)
20,CCCn1c(=O)c2c(C(F)(F)F)cc(-c3cccs3)nc2n(CCC)c1=O,90% (inactive)
